Test results: PubChem BioAssay

Test: CREB reporter modulators under forskolin, primary screen, cell-based, PC12, CRE-LacZ reporter, forskolin-stimulated (AID 1146);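 further: PC12 cells with 6xCRE LacZ reporter stimulated by forskolin 10 µM; beta-galactosidase reporter signal reflecting CREB driven transcription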
Details: luminescence, 4.5 h, higher = more signal, called active from +8 up or from −8 down

z-score, inactive:
CC(C)C[C@@H]1NC(=O)[C@H]2C[C@@H](C(=O)NCCCCCCNC(=O)CS)[C@@H](c3cccc(OCCO)c3)N2C1=O -1.47, CC(C)NC(=O)[C@@]1(Cc2ccccc2I)c2ccccc2C(=O)N(Cc2ccccc2)[C@H]1c1ccc(CO)cc1 0.0359, O=C1O[C@H](c2ccccc2)[C@H](c2ccccc2)N2[C@H]1[C@@H](C(=O)N1CCN(c3ncccn3)CC1)[C@]1(C(=O)Nc3ccccc31)[C@H]2c1ccc(OCCO)cc1 -0.222, COc1ccc(CCNC(=O)[C@@]2(Sc3ccc(C)cc3)CC(=O)N(Cc3ccccc3Cl)[C@@H]2c2ccc(CO)cc2I)cc1 1.12, CN(C)C(=O)[C@]1(CCC(=O)OC(C)(C)C)N=C(c2ccc(OCCCO)cc2)O[C@@H]1c1ccccc1N=[N+]=[N-] 0.0155, CC(=O)NCCCC[C@@H]1NC(=O)[C@@H]2C[C@H](C(=O)NCCCCN(C)C)[C@H](c3ccc(O)cc3)N2C1=O -0.174, COc1c(C)cc(-c2cc3c(c(-c4ccc(Oc5ccccc5)cc4)n2)[Si](C(C)C)(C(C)C)OC3)cc1C 0.151, CC(C)CNC(=O)[C@@]1(c2ccc([N+](=O)[O-])cc2)CC(=O)N(CC23CC4CC(CC(C4)C2)C3)[C@@H]1c1ccc(CO)cc1 -1.32, Cc1ccc(F)cc1S(=O)(=O)N[C@@H]1CCN(Cc2ccc(-c3ccccc3)cc2)C1 0.959, CC(C)(C)OC(=O)CC[C@]1(C(=O)N2CCCCC2)N=C(c2ccc(OCCCO)cc2)O[C@H]1c1ccccc1N=[N+]=[N-] -1.57, COC(=O)c1ccc(C(O)C2C=CC3C(=O)N(C)C(=O)C3N2NC(=O)OC(C)(C)C)o1 (stereo not given) 0.323, CCCCCCCCCCC(O)C1C=CC2C(=O)N(Cc3ccccc3)C(=O)C2N1n1cnnc1 (stereo not given) -0.728, CCOC(=O)C1=CC[C@@H](c2ccccc2)N(S(=O)(=O)c2ccc(C)cc2)[C@H]1C(=O)OCC -0.76, CCCNC(=O)[C@@]1(c2ccc([N+](=O)[O-])cc2)CC(=O)N(CC23CC4CC(CC(C4)C2)C3)[C@@H]1c1ccc(CO)cc1 -0.312, COCCOC(=O)N1C(=O)[C@@]2(c3ccccc31)[C@H](C(=O)NC[C@H](O)c1ccccc1)[C@H]1C(=O)O[C@H](c3ccccc3)[C@H](c3ccccc3)N1[C@@H]2c1ccc(OCCO)cc1 -0.686, CCCCC=C[C@@H](NC(=O)c1ccco1)c1ccccc1 -0.0695, CC(=O)NCCCC[C@@H]1NC(=O)[C@H]2C[C@@H](C(=O)NCCCCCC[N+](C)(C)C)[C@@H](c3cccc(OCCO)c3)N2C1=O -0.812, O=C(CS)NCCCCCCNC(=O)[C@H]1C[C@H]2C(=O)NCC(=O)N2[C@H]1c1ccc(O)cc1 0.551, COC(=O)[C@@]1(Cc2ccc(OC)cc2)[C@H]2c3cc(C(=O)N(C)C)n(Cc4c(OC)[nH]cc(C)c4=O)c3C[C@H]2CN1C(=O)c1ccccc1 0.69, CS(=O)(=O)CCOC(=O)C1=CC(c2ccc(CO)cc2)=CC(C2CC2)N(Cc2cc3c(cc2Br)OCO3)C=C1C(=O)OCCS(C)(=O)=O (stereo not given) -2.41, C=CCOC(=O)[C@H]1[C@@H]2C(=O)O[C@@H](c3ccccc3)[C@@H](c3ccccc3)N2[C@@H](c2ccc(OCCOC(=O)[C@@H]3C[C@@H]4C(=O)N5CCC[C@H]5C(=O)N4[C@@H]3c3ccc(O)cc3)cc2)[C@]12C(=O)Nc1ccccc12 -0.72, O=C1O[C@@H](c2ccccc2)[C@@H](c2ccccc2)N2[C@@H](c3ccccc3OCCO)[C@]3(C(=O)Nc4ccc(C#CC5(O)CCCCCC5)cc43)[C@@H](C(=O)Nc3nc4ccccc4s3)[C@H]12 0.474, COCC(=C=CC[C@@H](O)c1ccc(CO)o1)CCO -0.845, CC(C)CNC(=O)[C@@H]1c2ccccc2C(=O)N(Cc2cc(C(F)(F)F)cc(C(F)(F)F)c2)[C@H]1c1ccc(CO)cc1 -1.2, C=CCOC(=O)[C@H]1[C@@H]2C(=O)O[C@@H](c3ccccc3)[C@@H](c3ccccc3)N2[C@@H](c2ccc(OCCOC(=O)[C@@H]3C[C@@H]4C(=O)NCC(=O)N4[C@@H]3c3ccc(O)cc3)cc2)[C@]12C(=O)Nc1ccccc12 -0.979
